According to PubChem BioAssay (NCI):
The panel holds about 83,000 compounds, 20% with a hit somewhere; the sample as a whole holds those more often.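 Values shown are percent growth following 48 h exposure of cells in 96-well plates to a single concentration of compound; below 10 was considered active.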 A number with no mark means an inactive call. Activity calls are given as the source filed them.

What follows are molecules tested on MDA-MB-435 melanoma (assay: NCI-60 one-dose screen, 48 h (100 = growth as untreated, 0 = no growth, -100 = all killed)). Details: 10 µM unless noted.

| SMILES | growth |
| --- | --- |
| O=CC1(C2(C=O)c3ccccc3-c3ccccc32)c2ccccc2-c2ccccc21 | -57.9% (active) |
| N#Cc1c(-c2cccs2)cc(-c2cccnc2)[nH]c1=O | 102% |
| CCOC(=O)c1cnc2ccccc2c1Cl | 98.9% |
| Cn1cccc1C(=O)C1C(c2cccc([N+](=O)[O-])c2)C2C3CCCCC3CN2C12C(=O)Nc1ccc(Cl)cc12 (stereo not given) | 56.3% |
| Cc1ccccc1/C=C1\CN(C(=O)OC(C)(C)C)C/C(=C\c2ccccc2C)C1=O | 12% |
| Cc1ccc(-c2cc(-c3ccc(Cl)cc3)nc(NC(=O)c3cccnc3)n2)cc1 | 99.8% |
| O=c1c2cc(-c3ccccc3)sc2nc2sc(-c3ccccc3)nn12 | 105% |
| COc1ccc2nc(NC(=O)CSc3nnc4n3S(=O)(=O)c3ccccc3N4C)sc2c1 | 113% |
| Cc1ccc(/C=C2\CN(C(=O)OC(C)(C)C)C/C(=C\c3ccc(C)cc3)C2=O)cc1 | -44.4% (active) |
| O=C(Nn1c2c(sc1=Nc1ccccc1)C(=O)c1ccccc1C2=O)c1cc2ccc1CCc1ccc(cc1)CC2 | -72.5% (active) |
| O=C1Nc2ccc(I)cc2C1=O | 103% |
| Fc1ccc2[nH]cc(-c3nonc3-c3c[nH]c4ccc(Br)cc34)c2c1 | 47.5% |
| O=C(/C=C/c1ccc(Cl)cc1)c1cccc(Nc2nc(Nc3ccccc3)nc(Nc3ccccc3)n2)c1 | 102% |
| O=[N+]([O-])c1ccc(S(=O)(=O)N2CCN(C3=NS(=O)(=O)c4ccccc4N3c3ccccc3)CC2)cc1 | 97.2% |
| Oc1ccc(CCn2c(O)c(/C=C3\CN=c4ccccc4=N3)sc2=S)cc1 | 70.6% |
| CCOC(=O)/C=C1\S/C(=N\Nc2cc(=O)[nH]c3ccc(Cl)cc23)N(c2ccccc2)C1=O | 96.3% |
| CCOC(=O)c1cn2ncnc(Oc3ccc(NC(=O)NC4CCCCC4)c(Cl)c3)c2c1C | 85.6% |
| Fc1cc2c(cc1Cl)N(c1ncnc3ccc(-c4cnc5[nH]ncc5c4)cc13)CC2 | 74.1% |
| CC1=C(Nc2ccc(N3CCN(C)CC3)cc2)C(=O)c2cncnc2C1=O | -83.7% (active) |
| COc1ccc(C(=O)Nc2ncc(Cc3ccc(F)cc3)s2)cc1 | 2.51% (active) |

| SMILES | growth |
| --- | --- |
| Cc1ccc(CNc2ccc(Cl)cc2NCc2ccc(C)c(O)c2)cc1O | 30.9% |
| COc1cc(NC(C)CCCNC(C)C)c2ncccc2c1OC (stereo not given) | 108% |
| Cc1ccc(NC(=S)NNC(=S)NNc2ccccc2)cc1C | 110% |
| COc1ccc(/C=N/C2=C(C#N)C(c3cccc(Cl)c3)c3c(ccc4ccccc34)O2)cc1 (stereo not given) | -36% (active) |
| C#CCOc1ccc2ncnc(Nc3cccc(NC(=O)C=C)c3)c2c1 | 69.1% |
| Cc1nc2c(=O)[nH]c(SCC(=O)Nc3cccc(F)c3)nc2[nH]c1=O | 103% |
| CC1(C)c2[nH]c3ccccc3c2C[C@]2(C)[C@H]3CC=C4[C@@H]5C[C@@](C)(C(N)=O)CC[C@]5(C)CC[C@@]4(C)[C@]3(C)CC[C@@H]12 | 59.3% |
| CCOC(=O)c1cc(-c2ccc([N+](=O)[O-])cc2)n(-c2ccc(C(=O)O)c(O)c2)c1C | 50.6% |
| Nc1c(C(=O)Nc2ccncc2)sc2nc3c(cc12)CCCCCC3 | 96% |
| COc1cccc(NC(=O)Cn2cc(CN3CCN(c4ccnc5cc(Cl)ccc45)CC3)nn2)c1 | 96.7% |
| COC(=O)c1cc(-c2ccc(OC)cc2)[nH]c1N/N=C/c1c(Cl)cccc1Cl | -54.7% (active) |
| O=C1CC(N2C(=O)/C(=C/C(Cl)=C\c3ccc([N+](=O)[O-])cc3)SC2=S)C(=O)N1c1ccc(Cl)cc1 (stereo not given) | 3.02% (active) |
| Clc1ccc2c(c1)N(c1ncnc3ccc(-c4cnc5[nH]ncc5c4)cc13)CC2 | 31.1% |
| O=C1Nc2ccc(Br)cc2/C1=N/c1n[nH]c(=S)s1 | 101% |
| O=C1C(Cl)=C(Oc2ccccc2)C(=O)c2ccccc21 | 108% |
| Cn1cc(-c2csc(-c3ccc(Cl)cc3)n2)c2cccnc21 | -6.61% [100 µM] (active) |
| Brc1ccc2[nH]cc(-c3nonc3-c3c[nH]c4ccccc34)c2c1 | 47.1% |
| COc1ccc(C2=Nc3c/c(=C\c4c(O)[nH]c5ccc(Cl)cc45)ccc3=N2)cc1 | -68.5% (active) |
| CC(C)NC1CCC(Nc2ccnc3cc(Cl)ccc23)CC1 (stereo not given) | 96% |
| Cc1cc(=O)[nH]c2c(C#N)cnn12 | 104% |
